The panel holds about 83,000 compounds, 20% with a hit somewhere; the sample as a whole holds those more often.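 Results are percent growth after 48 hours of single-concentration exposure. 100 means growth as in untreated cells, lower positive values show inhibition; negative values down to -100 show cell death.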 The source made the active and inactive calls. The calls were made as follows: active = growth percent below 10; inactive = the rest.
Key:
Test in all cases: NCI-60 one-dose screen, 48 h (100 = growth as untreated, 0 = no growth, -100 = all killed)
Details in all cases: 10 µM unless noted
NCI-H23 lung = tested on: NCI-H23 lung
NCI-H226 lung = tested on: NCI-H226 lung
NCI-H322M lung = tested on: NCI-H322M lung
HOP-62 NSCLC = tested on: HOP-62 NSCLC
NCI-H460 lung = tested on: NCI-H460 lung
NCI-H522 lung = tested on: NCI-H522 lung
A549/ATCC NSCLC = tested on: A549/ATCC NSCLC
786-0 renal = tested on: 786-0 renal
COLO 205 colon = tested on: COLO 205 colon
DU-145 prostate = tested on: DU-145 prostate
MALME-3M melanoma = tested on: MALME-3M melanoma
MDA-MB-231 breast = tested on: MDA-MB-231 breast
RXF 393 renal = tested on: RXF 393 renal
SF-268 CNS = tested on: SF-268 CNS
SF-295 CNS = tested on: SF-295 CNS
SF-539 CNS = tested on: SF-539 CNS
UACC-257 melanoma = tested on: UACC-257 melanoma
M14 melanoma = tested on: M14 melanoma

Measured: growth

O=S1(=O)NCCN1CCNc1nccc(-c2c(-c3cccc(O)c3)nc3sccn23)n1
active: MALME-3M melanoma 4.99%
inactive: NCI-H23 lung 104% | NCI-H226 lung 105% | NCI-H322M lung 115% | HOP-62 NSCLC 115% | NCI-H460 lung 107% | NCI-H522 lung 87.2% | A549/ATCC NSCLC 106% | 786-0 renal 126% | COLO 205 colon 42.4% | DU-145 prostate 106% | MDA-MB-231 breast 86.8% | RXF 393 renal 111% | SF-268 CNS 116% | SF-295 CNS 93.2% | SF-539 CNS 109% | UACC-257 melanoma 59.7% | M14 melanoma 20.8%

CC(C)(C)c1nn(-c2ccccc2)c2c1C(=O)CSC(c1ccc3c(c1)OCO3)N2 (centres undefined)
inactive: NCI-H23 lung 99.8% | NCI-H226 lung 104% | NCI-H322M lung 88.8% | HOP-62 NSCLC 88.6% | NCI-H460 lung 106% | NCI-H522 lung 89.7% | A549/ATCC NSCLC 112% | 786-0 renal 88.7% | COLO 205 colon 113% | DU-145 prostate 104% | MALME-3M melanoma 92% | MDA-MB-231 breast 98.6% | RXF 393 renal 114% | SF-268 CNS 92.5% | SF-295 CNS 91.4% | SF-539 CNS 101% | UACC-257 melanoma 130% | M14 melanoma 91.3%

COc1cc(CN(CCC(O)N2CCCC2=O)Cc2ccc3c(c2)OCO3)cc(OC)c1OC (centres undefined)
inactive: NCI-H23 lung 108% | NCI-H226 lung 104% | NCI-H322M lung 90.3% | HOP-62 NSCLC 103% | NCI-H460 lung 106% | NCI-H522 lung 95.4% | A549/ATCC NSCLC 106% | 786-0 renal 94.1% | COLO 205 colon 120% | DU-145 prostate 108% | MALME-3M melanoma 109% | MDA-MB-231 breast 110% | RXF 393 renal 121% | SF-268 CNS 106% | SF-295 CNS 91.5% | SF-539 CNS 100% | UACC-257 melanoma 109% | M14 melanoma 95.8%

COc1ccccc1CNCCCN1C(=O)c2ccc3c4c(ccc(c24)C1=O)C(=O)N(CCCNCCCN)C3=O
inactive: NCI-H226 lung 38.7% | HOP-62 NSCLC 11.6% | 786-0 renal 11% | MDA-MB-231 breast 12.2% | SF-295 CNS 14.5%
active: NCI-H23 lung -63.4% | NCI-H322M lung 1.95% | NCI-H460 lung -26.5% | NCI-H522 lung -75.6% | A549/ATCC NSCLC 9.81% | COLO 205 colon -87.8% | DU-145 prostate -1.55% | MALME-3M melanoma -41.9% | RXF 393 renal -36.9% | SF-268 CNS -0.397% | SF-539 CNS 8.47% | UACC-257 melanoma -74.4% | M14 melanoma -44.1%

CCOC(=O)c1ccc2c(c1)nc(-c1ccc(Cl)cc1)n2-c1cc(C(C)(C)C)[nH]n1
active: M14 melanoma 9.36%
inactive: NCI-H23 lung 44.5% | NCI-H226 lung 29.5% | NCI-H322M lung 64.1% | HOP-62 NSCLC 39.3% | NCI-H460 lung 23.1% | NCI-H522 lung 26.1% | A549/ATCC NSCLC 39.9% | 786-0 renal 14.1% | COLO 205 colon 34.7% | DU-145 prostate 53.4% | MALME-3M melanoma 33.5% | MDA-MB-231 breast 54.1% | RXF 393 renal 21.4% | SF-268 CNS 44.8% | SF-295 CNS 16.9% | SF-539 CNS 11.3% | UACC-257 melanoma 73.2%

COc1cccc(C2C(C#N)=C(N)Oc3cc4c(cc32)OCO4)c1 (centres undefined)
inactive: NCI-H322M lung 37.6% | HOP-62 NSCLC 22.7% | NCI-H522 lung 11.5% | A549/ATCC NSCLC 21.4% | 786-0 renal 29.9% | MALME-3M melanoma 39.8% | MDA-MB-231 breast 30.2% | SF-268 CNS 29.9% | UACC-257 melanoma 57.4%
active: NCI-H23 lung 9.81% | NCI-H226 lung -7.07% | NCI-H460 lung 7.64% | COLO 205 colon -47.1% | DU-145 prostate 1.58% | RXF 393 renal 2.45% | SF-295 CNS 7.47% | SF-539 CNS 4.53% | M14 melanoma 0.938%

O=C1OCC2=C1C(c1ccccc1)c1cc3c(cc1N2CCO)CCC3 (centres undefined)
active: NCI-H23 lung -0.519% | NCI-H460 lung -37.3% | NCI-H522 lung -31.4% | 786-0 renal 8.65% | COLO 205 colon -81.7% | DU-145 prostate 2.03% | SF-295 CNS -21.8% | SF-539 CNS -50.5% | M14 melanoma -15.1%
inactive: NCI-H226 lung 27% | NCI-H322M lung 34.2% | HOP-62 NSCLC 20.9% | A549/ATCC NSCLC 34.6% | MALME-3M melanoma 50.2% | MDA-MB-231 breast 16.4% | RXF 393 renal 11% | SF-268 CNS 39.2% | UACC-257 melanoma 61.7%

CCNC(=O)c1ccc2c(c1)nc(-c1ccc(Cl)cc1)n2-c1cc(C(C)(C)C)[nH]n1
inactive: NCI-H23 lung 60% | NCI-H226 lung 46.9% | NCI-H322M lung 70.9% | HOP-62 NSCLC 47.3% | NCI-H460 lung 36.7% | NCI-H522 lung 32.3% | A549/ATCC NSCLC 48.6% | 786-0 renal 27.7% | COLO 205 colon 51.8% | DU-145 prostate 71.4% | MALME-3M melanoma 34.9% | MDA-MB-231 breast 64.3% | RXF 393 renal 36.2% | SF-268 CNS 51.6% | SF-295 CNS 16.4% | SF-539 CNS 32.6% | UACC-257 melanoma 79.1% | M14 melanoma 18.1%

Source: PubChem BioAssay (NCI)
